Source: PubChem BioAssay (Tox21)
Results filed as inconclusive are left out. Where a call stands in place of a potency, no number is given. Activity calls are given as the source filed them. Unless noted, calls come from the whole dose curve.

Experiments:
[1] = qHTS assay to identify small molecule agonists of the peroxisome proliferator-activated receptor delta (PPARd) signaling pathway - cell viability counter screen (AID 743211; active = well fitted curve in the direction sought with a large enough effect in the repeat runs; an effect the other way counts as inactive or inconclusive; note: nearly all actives have a fitted effect of over 55% in size)
Summary of the method: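 Read-out: CellTiter-Glo luminescence, 30 min RT, measured in the same wells as the beta-lactamase reporter. Cells: GeneBLAzer PPAR delta UAS-bla HEK293H, 3000 cells/well, compound exposure 17 h at 37C.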

[2] = target: Peroxisome proliferator-activated receptor delta (Homo sapiens) (UniProt Q03181); test: qHTS assay to identify small molecule agonists of the peroxisome proliferator-activated receptor delta (PPARd) signaling pathway (AID 743212)
Summary of the method: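 A PPARd-bla HEK293H line with beta-lactamase under an Upstream Activator Sequence is treated with compounds at 37 C. Substrate loading for 2 h at room temperature precedes the fluorescence measurement.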

[3] = qHTS assay to identify small molecule antagonists of the peroxisome proliferator-activated receptor delta (PPARd) signaling pathway - cell viability counter screen (AID 743213; active = well fitted curve in the direction sought with a large enough effect in the repeat runs; an effect the other way counts as inactive or inconclusive; note: nearly all actives have a fitted effect of over 50% in size)
Summary of the method: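 HEK293H cells with the PPARd UAS-bla reporter, co-treated 17 h at 37 C with compounds and L165041 (300 nM final), were lysed with CellTiter-Glo. Luminescence indicated viable cell content.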

[4] = target: Peroxisome proliferator-activated receptor delta (Homo sapiens) (UniProt Q03181); test: qHTS assay to identify small molecule antagonists of the peroxisome proliferator-activated receptor delta (PPARd) signaling pathway (AID 743215; active = well fitted inhibition curve with a large enough effect in the signal ratio in the repeat runs, not every such curve was filed as active; the % refers to the signal ratio;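 note: cells stimulated with agonist L165041 at 300 nM final during compound exposure; series mostly up to about 62 µM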)
Summary of the method: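 Antagonist-mode beta-lactamase reporter screen: HEK293H cells with UAS-bla under PPARd control, stimulated by 300 nM L165041 (final) alongside test compound for 17 h at 37 C, then FRET fluorescence after 2 h substrate incubation.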

[5] = target: Bile acid receptor (Homo sapiens) (UniProt Q96RI1); test: qHTS assay to identify small molecule antagonists of the farnesoid-X-receptor (FXR) signaling pathway (AID 743217; active = well fitted inhibition curve with a large enough effect in the signal ratio in the repeat runs, not every such curve was filed as active; the % refers to the signal ratio)
Summary of the method: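 Beta-lactamase reporter under UAS control in HEK 293T cells; compound exposure 16 h at 37 °C in the presence of chenodeoxycholic acid (50 uM final); signal from B/G FRET substrate after 2 h at room temperature.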

[6] = qHTS assay to identify small molecule agonists of the farnesoid-X-receptor (FXR) signaling pathway - cell viability counter screen (AID 743218; active = well fitted curve in the direction sought with a large enough effect in the repeat runs; an effect the other way counts as inactive or inconclusive; note: nearly all actives have a fitted effect of over 45% in size)
Summary of the method: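 In GeneBLAzer FXR-UAS-bla HEK 293T cells, compounds act for 16 h at 37 C. Cell viability is then scored in the reporter wells by CellTiter-Glo, 30 min at RT, luminescence.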

[7] = qHTS assay to identify small molecule antagonists of the farnesoid-X-receptor (FXR) signaling pathway - cell viability counter screen (AID 743221; active = well fitted cell-killing curve with a large enough effect in the repeat runs, not every such curve was filed as active; note: nearly all actives have a fitted effect of over 50% in size)
Summary of the method: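 HEK 293T FXR-bla cells, 5 h pre-incubation; compound + CDCA 50 uM final, 16 h, 37 C; beta-lactamase FRET read first, then CellTiter-Glo luminescence, 30 min RT.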

[8] = target: Vitamin D3 receptor (Homo sapiens) (UniProt P11473); test: qHTS assay to identify small molecule agonists of the vitamin D receptor (VDR) signaling pathway (AID 743222)
Summary of the method: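 Agonist activity measured in VDR-bla reporter cells. Exposure 16 h, 37C, 5% CO2; detection by B/G FRET substrate, 2 h RT.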

[9] = qHTS assay to identify small molecule antagonists of the vitamin D receptor (VDR) signaling pathway - cell viability counter screen (AID 743225; active = well fitted curve in the direction sought with a large enough effect in the repeat runs; an effect the other way counts as inactive or inconclusive; note: nearly all actives have a fitted effect of over 50% in size)
Summary of the method: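 Viability counter screen run in the same wells as the beta-lactamase reporter assay: HEK 293T VDR-UAS-bla cells, 16 h compound exposure at 37C with 3 nM (final) 1-alpha,25-dihydroxyvitamin D3. CellTiter-Glo luminescence, 30 min, room temperature.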

[10] = qHTS assay to identify small molecule agonists of the NFkB signaling pathway - cell viability counter screen (AID 1159515); note: series mostly up to about 61 µM; nearly all actives have a fitted effect of over 55% in size
Summary of the method: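 Viability in NFkB-bla ME-180 cells was measured by CellTiter-Glo luminescence, 30 min room temperature, in wells already treated 5 hr with compounds and read for reporter FRET.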

[11] = qHTS assay to identify small molecule agonists of the endoplasmic reticulum stress response signaling pathway (AID 1159516; active = well fitted activation curve with a large enough effect in the signal ratio in the repeat runs, not every such curve was filed as active; the % refers to the signal ratio)
Summary of the method: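 ER stress element reporter (bla) in HeLa. 1,500 cells/well, overnight attachment; 5 hr compound; 2 hr RT substrate; dual-emission fluorescence.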

[12] = qHTS assay to identify small molecule agonists of the endoplasmic reticulum stress response signaling pathway - cell viability counter screen (AID 1159517);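 note: HeLa cells carrying an ER stress response element beta-lactamase reporter; series mostly up to about 61 µM; nearly all actives have a fitted effect of over 50% in size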
Summary of the method: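 CellTiter-Glo was added to wells already read for beta-lactamase FRET, and luminescence was recorded 30 min later. Cells: ESRE-bla HeLa, 1,500 per well, compound exposure 5 hr at 37 C.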

[13] = qHTS assay to identify small molecule antagonists of the retinoid-related orphan receptor gamma (ROR-gamma) signaling pathway - cell viability counter screen (AID 1159520; active = well fitted curve in the direction sought with a large enough effect in the repeat runs; an effect the other way counts as inactive or inconclusive; note: nearly all actives have a fitted effect of over 50% in size)
Summary of the method: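 Tet-on ROR gamma CHO cells (1,000/well) were plated 4 hr, given compounds in DMSO for 2 hr at 37 C, then induced with 1 uM final doxycycline for 16 hr. Viability was read as ATP by CellTiter-Glo luminescence after 30 min.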

[14] = target: Nuclear receptor ROR-gamma (Homo sapiens) (UniProt P51449); test: qHTS assay to identify small molecule antagonists of the retinoid-related orphan receptor gamma (ROR-gamma) signaling pathway (AID 1159521; active = well fitted curve in the direction sought with a large enough effect in the repeat runs; an effect the other way counts as inactive or inconclusive)
Summary of the method: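 Luminescence readout (ONE-Glo, 30 min RT) after 16 h doxycycline induction; loss of signal scored as antagonism. CHO cells with TET-inducible RORγ and RORE-LUC reporter; compounds added 2 h before 1 uM final doxycycline.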

[15] = qHTS assay to identify small molecule agonists of the AP-1 signaling pathway - cell viability counter screen (AID 1159525); note: nearly all actives have a fitted effect of over 55% in size
Summary of the method: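 ME-180 AP-1-bla, 2500 cells/well, Opti-MEM + 0.5% dialyzed FBS; overnight 37 °C; cpd 15-pt titration, 5 h 37 °C; CellTiter-Glo 30 min RT; luminescence read; normalised to TOAB and DMSO controls.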

[16] = qHTS assay to identify small molecule agonists of the AP-1 signaling pathway (AID 1159526)
[17] = target: Retinoic acid receptor RXR-alpha (Homo sapiens) (UniProt P19793); test: qHTS assay to identify small molecule agonists of the RXR signaling pathway (AID 1159527); note: nearly all actives have a fitted effect of over 35% in size; note: potency is the fitted concentration of half-maximal effect
Summary of the method: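 Agonist mode; 9-cis retinoic acid positive control. HEK 293T UAS-bla reporter cells, 2% charcoal-stripped FBS, 16 hr compound exposure at 37 C/5% CO2. LiveBLAzer B/G FRET substrate 2 hr RT; ex 405, em 460/530 nm.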

[18] = target: Bile acid receptor (Homo sapiens) (UniProt Q96RI1); test: qHTS assay to identify small molecule agonists of the farnesoid-X-receptor (FXR) signaling pathway (AID 743220; active = well fitted activation curve with a large enough effect in the signal ratio in the repeat runs, not every such curve was filed as active; the % refers to the signal ratio)
Summary of the method: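 Beta-lactamase reporter under UAS control in GeneBLAzer FXR HEK 293T cells (5000/well) measured with LiveBLAzer FRET substrate after 2 h at room temperature. Compound exposure lasted 16 h at 37C.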

[19] = target: Vitamin D3 receptor (Homo sapiens) (UniProt P11473); test: qHTS assay to identify small molecule antagonists of the vitamin D receptor (VDR) signaling pathway (AID 743223; active = well fitted inhibition curve with a large enough effect in the signal ratio in the repeat runs, not every such curve was filed as active; the % refers to the signal ratio)
Summary of the method: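 Beta-lactamase reporter read-out: FRET substrate fluorescence after 2 h at room temperature, following 16 h exposure of VDR-bla cells to test compound plus 3 nM (final) 1alpha,25-dihydroxyvitamin D3 agonist at 37C.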

[20] = qHTS assay to identify small molecule agonists of the vitamin D receptor (VDR) signaling pathway - cell viability counter screen (AID 743224; active = well fitted curve in the direction sought with a large enough effect in the repeat runs; an effect the other way counts as inactive or inconclusive)
Summary of the method: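 VDR-bla cell line, quantitative HTS format; 16 h compound incubation (37C, 5% CO2); ATP-based CellTiter-Glo luminescence measured in the reporter assay wells.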

Chain of Bile acid receptor (Homo sapiens) (Q96RI1 whole entry, looked up): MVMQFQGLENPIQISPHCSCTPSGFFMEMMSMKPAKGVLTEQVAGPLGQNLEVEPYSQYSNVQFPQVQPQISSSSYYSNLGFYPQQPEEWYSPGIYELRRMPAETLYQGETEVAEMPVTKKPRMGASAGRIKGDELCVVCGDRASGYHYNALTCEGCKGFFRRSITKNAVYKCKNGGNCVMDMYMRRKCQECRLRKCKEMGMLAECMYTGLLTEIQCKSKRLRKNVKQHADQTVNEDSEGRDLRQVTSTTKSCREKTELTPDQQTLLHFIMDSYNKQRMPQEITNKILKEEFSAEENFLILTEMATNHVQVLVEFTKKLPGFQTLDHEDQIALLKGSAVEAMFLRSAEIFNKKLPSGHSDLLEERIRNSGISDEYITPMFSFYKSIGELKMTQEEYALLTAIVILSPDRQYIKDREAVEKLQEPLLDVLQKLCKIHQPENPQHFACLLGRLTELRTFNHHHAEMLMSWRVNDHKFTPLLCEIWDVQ
Chain of Peroxisome proliferator-activated receptor delta (Homo sapiens) (Q03181 whole entry, looked up): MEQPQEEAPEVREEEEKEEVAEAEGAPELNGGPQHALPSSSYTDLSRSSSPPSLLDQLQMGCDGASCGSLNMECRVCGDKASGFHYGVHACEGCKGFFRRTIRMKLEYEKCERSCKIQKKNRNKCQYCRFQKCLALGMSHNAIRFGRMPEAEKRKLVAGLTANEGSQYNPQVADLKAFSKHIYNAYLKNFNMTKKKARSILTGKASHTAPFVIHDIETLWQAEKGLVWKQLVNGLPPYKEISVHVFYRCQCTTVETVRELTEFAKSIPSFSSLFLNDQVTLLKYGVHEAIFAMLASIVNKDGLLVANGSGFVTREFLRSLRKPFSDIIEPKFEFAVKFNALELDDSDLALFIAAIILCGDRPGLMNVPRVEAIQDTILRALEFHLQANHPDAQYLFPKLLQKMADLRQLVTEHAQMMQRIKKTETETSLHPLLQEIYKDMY
Chain of Retinoic acid receptor RXR-alpha (Homo sapiens) (P19793 whole entry, looked up): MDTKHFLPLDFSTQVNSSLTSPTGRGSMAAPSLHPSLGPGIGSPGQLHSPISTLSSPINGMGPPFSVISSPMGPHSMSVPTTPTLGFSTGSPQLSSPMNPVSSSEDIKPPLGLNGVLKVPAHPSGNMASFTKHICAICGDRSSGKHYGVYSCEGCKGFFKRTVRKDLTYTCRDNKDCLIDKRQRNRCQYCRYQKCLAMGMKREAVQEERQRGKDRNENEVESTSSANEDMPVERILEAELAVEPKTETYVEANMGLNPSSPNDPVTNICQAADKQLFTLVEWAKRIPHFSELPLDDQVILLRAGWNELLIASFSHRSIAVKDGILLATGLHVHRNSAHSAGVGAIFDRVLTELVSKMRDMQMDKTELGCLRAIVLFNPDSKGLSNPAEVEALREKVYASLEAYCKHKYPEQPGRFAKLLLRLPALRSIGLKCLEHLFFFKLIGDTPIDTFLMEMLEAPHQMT
Chain of Vitamin D3 receptor (Homo sapiens) (P11473 whole entry, looked up): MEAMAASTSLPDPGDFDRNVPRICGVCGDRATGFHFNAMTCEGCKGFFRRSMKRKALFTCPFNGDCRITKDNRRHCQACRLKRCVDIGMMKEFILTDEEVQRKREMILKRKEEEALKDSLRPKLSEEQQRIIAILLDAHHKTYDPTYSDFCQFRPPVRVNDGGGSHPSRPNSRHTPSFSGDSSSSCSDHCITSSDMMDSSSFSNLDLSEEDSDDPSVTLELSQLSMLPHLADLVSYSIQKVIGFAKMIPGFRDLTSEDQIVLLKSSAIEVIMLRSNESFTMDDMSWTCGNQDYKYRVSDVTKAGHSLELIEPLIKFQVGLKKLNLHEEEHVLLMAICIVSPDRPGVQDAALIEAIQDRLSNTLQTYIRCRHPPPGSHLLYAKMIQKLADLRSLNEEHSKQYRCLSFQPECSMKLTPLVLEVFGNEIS

Compound | Potency [1] | outcome [2] | Potency [3] | Potency [4] | Potency [5] | Potency [6] | Potency [7] | outcome [8] | Potency [9] | Potency [10] | Potency [11] | Potency [12] | Potency [13] | Potency [14] | Potency [15] | Potency [16] | Potency [17] | outcome [18] | Potency [19] | Potency [20]
Cc1nnc(-c2ccccc2)c(=O)n1N | inactive | inactive | inactive | inactive | inactive | inactive | inactive | inactive | inactive | inactive | inactive | inactive | inactive | inactive | inactive | inactive | inactive | – | – | –
O=C(O)c1cc(Cl)ccc1Cl | inactive | inactive | inactive | inactive | inactive | – | inactive | inactive | – | inactive | inactive | inactive | inactive | inactive | inactive | inactive | inactive | inactive | inactive | inactive
C=C(C)C(=O)OCCCCOC(=O)C(=C)C | inactive | inactive | inactive | inactive | – | inactive | inactive | inactive | inactive | inactive | inactive | inactive | inactive | inactive | inactive | inactive | inactive | – | – | –
CCCCCBr | inactive | inactive | – | inactive | – | inactive | inactive | inactive | inactive | inactive | inactive | inactive | inactive | inactive | inactive | inactive | inactive | – | inactive | inactive
CCC(C)(C)O | inactive | inactive | inactive | inactive | – | – | inactive | inactive | inactive | inactive | inactive | inactive | inactive | inactive | inactive | inactive | inactive | – | inactive | inactive
CC(C)CCON=O | inactive | inactive | inactive | inactive | – | – | inactive | inactive | inactive | inactive | inactive | inactive | inactive | inactive | inactive | inactive | inactive | – | – | –
OCCCl | inactive | inactive | inactive | – | inactive | – | inactive | – | inactive | inactive | inactive | inactive | inactive | inactive | inactive | inactive | 19.5 µM (active) | inactive | inactive | –
CCCCCCCCP(=O)(O)O | inactive | inactive | inactive | inactive | – | – | inactive | inactive | – | inactive | inactive | inactive | inactive | inactive | inactive | inactive | inactive | – | inactive | –
Nc1cc(Cl)cc(C(=O)O)c1Cl | inactive | inactive | inactive | inactive | – | – | inactive | – | inactive | inactive | inactive | inactive | inactive | inactive | inactive | inactive | inactive | – | inactive | inactive
OCCSSCCO | inactive | inactive | inactive | inactive | inactive | inactive | inactive | inactive | inactive | inactive | inactive | inactive | inactive | inactive | inactive | inactive | inactive | – | – | inactive
COCc1cnc(C2=NC(C)(C(C)C)C(=O)N2)c(C(=O)O)c1 (centres undefined) | inactive | inactive | inactive | – | inactive | inactive | inactive | inactive | – | inactive | inactive | inactive | inactive | inactive | inactive | inactive | inactive | – | inactive | inactive
CCC(=O)O[C@@H]1C=C2CCC3C(CCC4(C)C3CC[C@@H]4OC(=O)CC)C2CC1 (some centres undefined) | inactive | inactive | inactive | inactive | – | inactive | inactive | inactive | inactive | inactive | inactive | inactive | inactive | inactive | inactive | inactive | inactive | – | – | –
C=C(Cl)Cl | inactive | inactive | inactive | inactive | – | – | inactive | – | inactive | inactive | inactive | inactive | inactive | inactive | inactive | inactive | inactive | – | – | inactive
C=CCOC(=O)C(C)(C)OC(=O)c1cc(-n2c(=O)cc(C(F)(F)F)n(C)c2=O)ccc1Cl | inactive | – | inactive | inactive | – | inactive | – | – | – | inactive | inactive | inactive | inactive | inactive | inactive | inactive | inactive | – | – | inactive
C[N+](C)(C)CC1CO1 (centres undefined) | inactive | inactive | inactive | inactive | – | inactive | inactive | – | inactive | inactive | inactive | inactive | inactive | inactive | inactive | inactive | inactive | – | – | –
C=CC(=O)OCC | inactive | inactive | – | inactive | inactive | inactive | inactive | – | inactive | inactive | inactive | inactive | inactive | inactive | inactive | inactive | inactive | – | – | inactive
CCOP(=S)(OCC)Oc1ccc(S(C)=O)cc1 (centres undefined) | inactive | inactive | inactive | inactive | – | inactive | inactive | – | inactive | inactive | inactive | inactive | inactive | inactive | inactive | inactive | inactive | – | inactive | inactive
